{"source": "the supplement of paper PMC6555819"}
{"system": "VDR:RXRa (NR concentration 270 nM, RXRa partner concentration 90 nM)", "assay": "PBM binding z-score (relative to random genomic background probes); higher = stronger binding; sequences stand for … in GC…GCGATTGACAGCGTAGAATGAAGG", "procedure": "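Protein-binding microarray (Agilent 4x180K custom design, double-stranded 60-nt probes: 5' GC cap, 34-nt variable region, 24-nt constant primer region; full probe sequence given). Purified or IVT nuclear receptor:RXRα heterodimers (3:1 NR:RXRα, mostly 270:90 nM) or homodimers were incubated for 1 h in PBS with 2% milk and no ligand, then detected with Alexa488 antibodies. Fluorescence from o1-orientation probes (~5 replicates averaged) was converted to z-scores against 500 random hg19 background probes. Variable regions are seed direct-repeat (DR0–DR5) sites, all their single-nucleotide variants and half-site ablations.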"}
{"sequence": "CCTACTTGGCCAAAGGTCATTGATTCCAATGCTC", "PBM binding z-score": 4.62}
{"sequence": "CAAACTAGGACAAGAGGTCAAAGTCCGCTTCCCG", "PBM binding z-score": 5}
{"sequence": "TGAGTGAGGTTATAAGATCAGGGAACGTTGCAAA", "PBM binding z-score": 0.806}
{"sequence": "ACAATTAGTTGACTTAGGGCAACCGATACGACGC", "PBM binding z-score": 0.376}
{"sequence": "ACTCGTTGGTCAGCTGAGGTCACACACAATTCGG", "PBM binding z-score": 4.61}
{"sequence": "CCTAGGTGGTCAAGGTCACACACGCTATAGGTAC", "PBM binding z-score": 4.76}
{"sequence": "TCTATTAGTTGATTGGGGCAACCGAAACAGCGGA", "PBM binding z-score": 0.952}
{"sequence": "CCTAGTTGGTCAGGAGGTCTCACACCGGATATGA", "PBM binding z-score": 0.189}
{"sequence": "CGTAGCAGGCCAGGGTCACTCAAGCATTTCGCTT", "PBM binding z-score": 2.59}
{"sequence": "GCTGCTAAGTCAGGTTGGTCAGCTAACGGGTACG", "PBM binding z-score": -0.547}
{"sequence": "ACGATTAGTTGAGACGAGGGCAACCGATAGGTTG", "PBM binding z-score": 0.249}
{"sequence": "GGAACGAGGGCAAATTGATAGCAGAGTTTGATGG", "PBM binding z-score": 0.922}
{"sequence": "TCTTGTAGGTCAGCAGGTTAAGAAAGCTGGCCAA", "PBM binding z-score": 3.54}
{"sequence": "GGAACGAGGGCATTCGAGTTGATAGCTTGGCGAT", "PBM binding z-score": 3.55}
{"sequence": "ACTATCAGTTGACTTAGGGCAACCGATACGACGC", "PBM binding z-score": 0.408}
{"sequence": "TCTTGTAGATCAATAGAGGCTAAGAAAGTGCGCT", "PBM binding z-score": 0.377}
{"sequence": "ATCTCTAGGTAAAAGGTCAGTGAATCCCGAGGAT", "PBM binding z-score": 2.51}
{"sequence": "TCATATAGGTAAATGCTCGGTGAAAGTCCGATCT", "PBM binding z-score": 1.01}
{"sequence": "GCTGCTAGGTCAACTGATGGTTAGCTAAAGCTCG", "PBM binding z-score": 1.39}
{"sequence": "TATCCTAGGTCATGGGCCAGTATACCACGCGAAC", "PBM binding z-score": 2.75}
{"sequence": "CGAACTAGGTCATTGACAGTACAGTGAATAGTAA", "PBM binding z-score": 2.57}
{"sequence": "GCGAGTGGGGCAAAGCAGGTTACCATAAGGTTGG", "PBM binding z-score": 0.296}
{"sequence": "GTACCAAGGTGAATAGTTCGTTGATGAGTAGGCG", "PBM binding z-score": 0.251}
{"sequence": "TCAGACAGGTGAAGGTAAGTCAGGTACGCAGTCG", "PBM binding z-score": 0.301}
{"sequence": "TAGCCTAGGTCAGATCGGGACAGTATACGCTATA", "PBM binding z-score": 1.23}
{"sequence": "CTCGAAAGGTCCTGCTCAGGTGAGTATACCAAAC", "PBM binding z-score": -0.0691}
{"sequence": "ACTAGTTGGTCTGCTGAGGTCACACACAATTCGG", "PBM binding z-score": 3.54}
{"sequence": "CGTCCAAGGTCATAGGAGGCCAGTGAAGACAGAT", "PBM binding z-score": 4.93}
{"sequence": "CGAACTAGGTCATTGAGAGGACAGTGAATAGTAA", "PBM binding z-score": 2.92}
{"sequence": "CCTGCTAGGTCAATGGTCAGCTAGAGCAGCTCGC", "PBM binding z-score": 0.675}
{"sequence": "CGTCCAAGGTCATAGGTGGTCAGTGAAGACAGAT", "PBM binding z-score": 4.72}
{"sequence": "AGAACGAGGTTACCAAAGATCAGGGAAACGCTTG", "PBM binding z-score": 1.32}
{"sequence": "CCTGCTAGGTCAATGGTCAGCCAAAGCAGCTCGC", "PBM binding z-score": 0.672}
{"sequence": "TAACCTAGGTCATGGGCCAGTATACCACGCGAAC", "PBM binding z-score": 2.88}
{"sequence": "CGTGCAAGGTCAATGCTAGGTCAGTGAAAGCATT", "PBM binding z-score": 5.24}
{"sequence": "GCTTGTAGATCAAGCTTAAGAAAGACTAAGCTAA", "PBM binding z-score": -0.459}
{"sequence": "TCTTGTAGATCAACAGGAGGGTAAGAAAGATCGA", "PBM binding z-score": 0.029}
{"sequence": "TCTATTAGTTGATTAGGGCAACCCAAACAGCGGA", "PBM binding z-score": 0.694}
{"sequence": "TCATATAGGTAAATGGTGAAAGTCGGTGTGGTAA", "PBM binding z-score": 0.561}
{"sequence": "ATCGAAAGGTCTAGGTGAGTATAGAGAAAGGGAA", "PBM binding z-score": 0.435}
